# Results from PubChem BioAssay AID1851 (National Center for Advancing Translational Sciences (NCATS), 2009).
# “And” between values parts separate entries of the source, which are not always exact repeats. Identical values can stand only once. Out of some 16,000 compounds screened, about 5,100 (32%) were called active. Another 25% or so got no clear call; they are omitted. The list shows a part of the results. A number with no mark means an inactive call. The call rests on the fitted dose curve; in most records, active means well fitted curve in the direction sought with a large enough effect; inconclusive means small, poorly fitted or top-dose-only effect, or effect the other way; inactive means no such curve, though single readings can be large or run the other way.
# Target: Cytochrome P450 3A4 (Homo sapiens) (UniProt P08684)
# Experiment: Cytochrome panel assay with activity outcomes
# Conditions: recombinant CYP, pro-luciferin dealkylation, luminescence, p450-cyp3a4; series mostly up to 57.1 µM
# On the % scale 0 is the no-effect control and ±100 the full control effect.
# Cytochrome P450 3A4 (Homo sapiens), sequence (P08684 whole entry, looked up): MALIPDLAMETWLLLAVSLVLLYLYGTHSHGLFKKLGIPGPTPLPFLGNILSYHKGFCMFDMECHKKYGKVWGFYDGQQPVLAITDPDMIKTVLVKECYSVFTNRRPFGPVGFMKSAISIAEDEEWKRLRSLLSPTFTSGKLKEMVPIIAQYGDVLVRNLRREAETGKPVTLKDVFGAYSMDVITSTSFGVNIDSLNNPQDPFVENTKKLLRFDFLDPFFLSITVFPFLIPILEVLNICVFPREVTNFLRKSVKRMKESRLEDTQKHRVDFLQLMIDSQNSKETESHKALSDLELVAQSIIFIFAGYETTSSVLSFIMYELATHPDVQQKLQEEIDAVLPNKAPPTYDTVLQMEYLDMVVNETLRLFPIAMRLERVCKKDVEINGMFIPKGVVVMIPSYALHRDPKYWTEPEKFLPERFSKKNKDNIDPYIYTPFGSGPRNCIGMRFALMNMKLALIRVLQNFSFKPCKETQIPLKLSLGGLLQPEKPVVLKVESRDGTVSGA
SMILES,AC50,"activity, negative = inhibition"
CCN(C(=O)COc1cc(=O)n(C)c2ccccc12)c1cccc(Cl)c1,3.55 µM (active),–
CCN(CC)c1ncnc2c1sc1nc(C)cc(C)c12,12.6 µM (active),–
COc1ccc2[nH]cc(CCNc3ncncc3-c3ccccc3OC)c2c1,0.126 µM (active),–
C/C(=N/NS(=O)(=O)c1ccc(C)cc1)P(=O)(O)O,–,-8.75% [at 11.4 µM]
O=C(O)CC/C=C\CC[C@H]1[C@@H](N2CCCCC2)[C@@H](O)C[C@@H]1OCc1ccc(-c2ccccc2)cc1,inactive,–
CCc1cc2c(nc1CC)CCN(CC/C(C)=N/O[C@@H](C)c1cn([C@H](CO)Cc3ccccc3)nn1)C2,3.16 µM (active) and 3.98 µM (active),–
CCOC(=O)c1oc2ccccc2c1NC(=O)c1ccc2c(c1)OCO2,2.24 µM (active),–
O=C(/C=C\c1ccc(O)c(O)c1)O[C@@H]1C[C@](O)(C(=O)O)C[C@@H](O)[C@@H]1O,–,-6.55% [at 25.6 µM]
Cc1cc(C)c(C#N)c(Oc2ccc(F)cc2)n1,8.91 µM (active),–
O=[N+]([O-])c1ccc(N2CCOCC2)nc1,–,-4.02% [at 2.29 µM]
O=C(O)CCC(O)=C1S(=O)(=O)OCCOS1(=O)=O,–,2.08% [at 11.4 µM]
COc1ccc(CNc2ncncc2-c2cccc(NS(C)(=O)=O)c2)c(OC)c1,0.251 µM (active),–
Cc1cccc(NC(=S)N/N=C/c2ccc([N+](=O)[O-])s2)c1,22.4 µM (active),–
O=C(Cn1cnc2ccccc2c1=O)Nc1nnc(SCc2ccccc2)s1,inactive,–
CCc1c(C(C)O)oc2ccc3c(C)cc(=O)oc3c12 (stereo unspecified),–,7.59% [at 2.29 µM]
C[C@H](N)CCCC(C)(C)O,–,-5.82% [at 25.6 µM]
O=C1C2C3c4ccccc4C(c4ccccc43)C2C(=O)N1c1nc(-c2ccccc2)cs1 (stereo unspecified),–,0.59% [at 2.29 µM]
CC[C@H](CO)NCCN[C@@H](CC)CO,inactive,–
CCOCC(=O)Nc1cc(C(=O)Nc2ccccc2)ccc1Cl,–,-4.26% [at 2.29 µM]

SMILES,AC50,"activity, negative = inhibition"
O=C(Nc1cc(Sc2ccccn2)cc([N+](=O)[O-])c1)c1ccc(Cl)cc1,7.94 µM (active),–
COc1ccc(/C=N/NC(=O)c2cccc([N+](=O)[O-])c2)cc1OS(=O)(=O)c1ccc(C)cc1,–,-20.3% [at 2.29 µM]
O=C(c1cc(C(F)(F)F)cc(C(F)(F)F)c1)N1CCC[C@@]2(CCN(Cc3ccncc3)C2)C1,0.501 µM (active),–
Cc1cccc(C)c1NC(=O)C[N+](C)(C)C,inactive,–
COc1ccc(-c2ccc(=N)n(CCCC(=O)O)n2)cc1,inactive,–
O=C(O)c1cccc2cccc(-c3cccc4cccc(C(=O)O)c34)c12,–,-5.55% [at 11.4 µM]
COc1ccc2nc(NC(=O)C3CCN(S(=O)(=O)c4cccc5nsnc45)CC3)sc2c1,14.1 µM (active),–
COc1cc2c(cc1NC(=O)Nc1ccccc1)oc1ccccc12,inactive,–
COC(=O)C1=C(NC(=O)c2ccc(C)c(C)c2)CCS1,28.2 µM (active),–
NS(=O)(=O)c1ccc(NCc2ccccc2OCc2ccccc2F)cc1,15.8 µM (active),–
Cn1nc(C(F)(F)F)c(C(=O)Nc2ccc(F)cc2F)c1Sc1cccc(C(F)(F)F)c1,6.31 µM (active),–
Cn1c(C(=O)NCC2CCCO2)cc2c(=O)n3ccccc3nc21 (stereo unspecified),inactive,–
CCN1CCC[C@H]1CNC(=O)c1cc(S(N)(=O)=O)ccc1OC,inactive,–
Cc1cc(C)cc(Oc2nn[nH]n2)c1,inactive,–
O=C1[C@H]2[C@H]3[C@H](O)[C@H](O)C/C(=N/OCc4ccccc4)[C@@H]3CC[C@@H]2C(=O)N1C[C@@H]1CCCO1,–,-20.3% [at 11.4 µM]
Clc1ccccc1-c1nc(NCc2cccs2)c2ccccc2n1,6.31 µM (active),–
COc1ccc(-c2noc(N(C)CC(=O)Nc3cccc(C(F)(F)F)c3)n2)cc1,12.6 µM (active),–
Cc1c(Br)cc(C(=O)NC2CCCCC2)c(C)c1C,–,-5.25% [at 2.29 µM]
CN1CCCC[C@@H]1CCN1c2ccccc2Sc2ccc(S(C)=O)cc21 (stereo partly specified),inactive,–

SMILES,AC50,"activity, negative = inhibition"
C[N+](C)(C)CCCCCC[N+](C)(C)C,inactive,–
O=C(N/C(=C\c1cccnc1)C(=O)N1CCOCC1)c1cccc(Br)c1,1 µM (active),–
COc1ccc(Cl)cc1NC(=O)NCCCl,inactive,–
O=C(c1ccccc1)c1ccc2n1CC[C@H]2C(=O)O,inactive,–
COC(=O)N1CCC2(CCN(C(=O)NC(C)C)CC2)CC1,inactive,–
COC(=O)c1sccc1NC(=O)c1cc(-c2ccc(C)cc2C)nc2ccccc12,7.08 µM (active),–
Clc1ccc(-c2csc(N3CCC(c4ccccc4)C3)n2)cc1 (stereo unspecified),inactive,–
Cc1ccc(S(=O)(=O)/N=C(/Nc2c(C)n(C)n(-c3ccccc3)c2=O)c2ccc(Cl)cc2)cc1,3.16 µM (active),–
CC(=O)[C@H]1CC[C@@H]2[C@H]3CC=C4C[C@@H](O)CC[C@]4(C)[C@H]3CC[C@]12C,inactive,–
COc1cc(CC(=O)O)ccc1O,inactive,–
CC(C)OC(=O)c1cc2c(ccn2C)n1CC(=O)N1CCC(Cc2ccccc2)CC1,7.08 µM (active),–
NC(=O)c1csc(-c2ccc(CO)o2)n1,–,-8.17% [at 11.4 µM]
CCCN(CCC)S(=O)(=O)c1ccc(C(=O)O)cc1,inactive,–
C/C(CC(=O)Nc1cc(C)ccn1)=N\NC(=O)COc1cccc(C)c1,–,-15.1% [at 2.29 µM]
C[C@H]1CN(S(=O)(=O)c2cccc3cnccc23)CCN1,10 µM (active),–
COc1cccc(-c2ccc3ncnc(NCc4cccs4)c3c2)c1,7.94 µM (active),–
O=C(CCCCC(=O)Nc1c(I)cc(I)c(C(=O)O)c1I)Nc1c(I)cc(I)c(C(=O)O)c1I,–,-16% [at 25.6 µM]
C/C(=N\NC(=O)c1[nH]c2c([N+](=O)[O-])cc(C)cc2c1-c1ccccc1)c1cccnc1,1.12 µM (active),–
